Compound activity: PubChem BioAssay, several laboratories
An excerpt weighted towards active compounds, which were near 2.9% of everything screened.
14-3-3 Bad inh – disrupts binding of bovine 14-3-3 zeta to phospho-Bad peptide; P63103; TR-FRET 14-3-3zeta/Dy647-pBad peptide displacement, 1 h; inhibition, % at 21.7 µM; 220,000 tested, 0.71% active; AID 781;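 active = inhibition above about 70%, limit read from the data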;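 also: 0% = full 14-3-3 plus peptide FRET controls and 100% = background without 14-3-3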
Target sequence (P63103 whole entry, looked up): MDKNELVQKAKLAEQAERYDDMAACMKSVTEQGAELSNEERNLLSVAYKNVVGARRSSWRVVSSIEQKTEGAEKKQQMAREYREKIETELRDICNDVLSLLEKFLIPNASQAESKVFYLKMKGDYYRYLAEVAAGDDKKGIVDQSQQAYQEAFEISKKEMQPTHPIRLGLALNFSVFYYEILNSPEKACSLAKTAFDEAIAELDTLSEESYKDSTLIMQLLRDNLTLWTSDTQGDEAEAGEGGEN
Hck-Nef inh – human Hck-Nef kinase inhibition | Recombinant Hck-YEEI plus Nef, Z-Lyte FRET kinase assay | inhibition, % at 20 µM | 220,000 tested, 0.68% active | AID 463187;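 active = Hck-Nef kinase inhibition above about 50%, limit read from the data; inactive = inhibition below that limit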;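 also: 0% = DMSO with Hck plus Nef and 100% = Hck alone without Nef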
Mcl-1 Bim block – disrupts Bim peptide binding to human Mcl-1; Bead-based flow cytometry, Bim peptide-Mcl-1 binding; inhibition, % at 10 µM; 190,000 tested, 0.1% active; in the data active = inhibition above about 40%;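 also: 0% = no compound tracer wells and 100% = peptide blocker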
Target sequence (Q07820 whole entry, looked up): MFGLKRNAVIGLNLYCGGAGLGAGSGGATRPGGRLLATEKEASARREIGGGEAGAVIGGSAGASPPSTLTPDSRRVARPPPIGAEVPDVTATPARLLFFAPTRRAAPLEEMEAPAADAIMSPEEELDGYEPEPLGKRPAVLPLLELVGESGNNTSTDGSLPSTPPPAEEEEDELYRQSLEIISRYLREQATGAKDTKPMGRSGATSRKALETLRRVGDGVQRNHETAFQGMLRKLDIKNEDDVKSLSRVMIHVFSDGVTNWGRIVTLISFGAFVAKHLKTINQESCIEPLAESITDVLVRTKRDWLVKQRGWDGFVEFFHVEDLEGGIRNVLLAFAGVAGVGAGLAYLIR
Pf gamet viab – inhibitors of late stage P. falciparum gametocyte viability; P. falciparum stage V gametocytes, ATP luminescence, 24 h; inhibition, % at 10.9 µM; 150,000 tested, 0.065% active; AID 743093;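 active = inhibition above the mean plus 3 SD of compounds within the control limits, set per campaign, cut at about 38% in these data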;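 also: 0% = DMSO wells and 100% = medium only without gametocytes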
Mcl1 Noxa PPI – disrupts binding of human Mcl-1 to Noxa peptide; Q07820; AID 1022; 220,000 tested, 1.5% active; inhibition, % at 21.7 µM; TR-FRET Mcl-1/Noxa peptide binding, 2 h;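 active = compounds that cut the protein-peptide binding signal by more than 50% relative to plate controls in a single-dose test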;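 also: His-tagged Mcl-1 with rhodamine Noxa BH3 peptide and terbium anti-His antibody; 0% = Mcl-1 plus Noxa peptide wells and 100% = peptide-only wells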
Mcl1-Bid inh – Mcl-1/Bid interaction inhibition | 220,000 tested, 0.97% active | TR-FRET Mcl-1/Bid-Dy647 peptide binding, 1536-well | inhibition, % at 21.7 µM | AID 1021 | Q07820;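 active = compounds that cut the binding signal by more than half at the single screening dose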;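 also: His-tagged Mcl-1 with europium anti-His antibody binding Bid BH3 peptide; 0% = Mcl-1 plus peptide wells and 100% = peptide-only wells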
* hit, by the source's call; · = no result shown; [ ] = another dose, or the depositor's remark.

SMILES	14-3-3 Bad inh	Hck-Nef inh	Mcl-1 Bim block	Pf gamet viab	Mcl1 Noxa PPI	Mcl1-Bid inh
COc1ccc2c(c1)c(=O)oc1cc(OCC(=O)N3CCc4ccccc4C3)ccc12	18	-1	-5	23	58*	53*
CCOC(=O)c1[nH]c2ccccc2c1NC(=S)Nc1ccccc1C	-8	31	-3	·	12	-24
Cc1ccc(-n2[nH]c(C)c(/C=N/Nc3ccc([N+](=O)[O-])cc3[N+](=O)[O-])c2=O)cc1C	-8	0	39	2	54*	38
Cc1ccc(C)c2nc3sc(C(=O)N4CCOCC4)c(N)c3cc12	8	18	0	20	60*	-55
Cc1cc(/C=N/Nc2ccc([N+](=O)[O-])cn2)c(C)n1-c1ccccc1	33	0	0	·	19	-13
CCc1c(C(=O)Nc2ccc(OC)cc2)[nH]c(C)c1C(C)=O	-5	2	-6	-9	5	-13
COc1ccc(C(=O)Nc2ccc(C(=O)OCC(=O)c3cccc4ccccc34)cc2)cc1	7	4	44*	5	15	-7
CC1CCCc2sc3nc(N4CCN(CCO)CC4)n4ncnc4c3c21 (centres undefined)	-6	3	-1	·	10	-4
COc1cccc(OCc2cc(/C=N/Nc3ccc(C(=O)O)cc3)ccc2OC)c1	1	18	·	25	67*	-34
COc1ccc(/C=C(/NC(=O)c2ccccc2Cl)C(=O)O)cc1	-12	-2	0	-16	5	-19
COc1ccc(CCC(=O)Nc2sccc2C#N)cc1	-16	59*	0	12	9	-30
CCCC(C(=O)OCC)P(=O)(c1ccccc1)c1ccccc1 (centres undefined)	84*	1	0	-13	-10	-20
NS(=O)(=O)c1ccc(Sc2nc3ccccc3s2)c([N+](=O)[O-])c1	-3	36	·	-14	-2	-14
COc1ccc(C2CC(c3ccccc3)=NN2c2ccc(S(N)(=O)=O)cc2)cc1 (centres undefined)	2	108*	2	-22	2	-6
COc1ccc(N2CCC(CNC(=S)Nc3cccc(OC)c3)C2)cc1 (centres undefined)	2	2	3	·	75*	-58
Cc1cc(/C=N/n2c(COc3ccccc3)nc3ccccc3c2=O)c(O)c([N+](=O)[O-])c1	49	0	0	-2	100*	-17
O=C(c1ccc(CNS(=O)(=O)c2ccc(Br)cc2)cc1)N1CCCC1	-1	9	42*	·	4	-33
N=C(N)SCP(=O)(c1ccccc1)c1ccccc1	-1	7	·	7	9	56*
CCn1cc(C(=O)NCc2cccs2)c(=O)c2cc(S(=O)(=O)N3CCOCC3)ccc21	11	-7	·	13	20	51*
Cc1cc(C)c2sc(NC(=O)c3ccc(N4C(=O)CCC4=O)cc3)nc2c1	-9	14	·	-17	-3	-21
O=C(NC1(C(F)(F)F)N=C2SCCN2C1=O)c1cccnc1 (centres undefined)	-13	4	-1	10	-3	-5
CSc1ccccc1NC(=O)c1ccco1	-10	2	1	-8	10	-36
COc1cc(/C=C2/C(=O)NN(c3ccc(Cl)cc3)C2=O)ccc1OC(=O)c1ccco1	-28	4	3	-7	62*	-4
Cc1cc2c(C)cc(=O)[nH]c2cc1NC(=O)CCl	5	-2	·	-7	25	5
Cc1ccc(C)c(NC(=O)CCCCCCCCCCC2COCCO2)c1 (centres undefined)	0	1	-3	15	-34	25
SMILES	14-3-3 Bad inh	Hck-Nef inh	Mcl-1 Bim block	Pf gamet viab	Mcl1 Noxa PPI	Mcl1-Bid inh
S=c1[nH]nc(-c2ccc3ccccc3n2)n1-c1ccc2ncccc2c1	-11	4	-1	17	70*	-130
CC(=O)Nc1ccc(C2=NNC(=Nc3cccc(S(=O)(=O)N(C)C)c3)SC2)cc1	0	33	0	·	96*	-18
O=c1c2ccccc2nc(/C=C/c2cccnc2)n1Cc1ccccc1	94*	19	2	10	31	91*
CCOc1ccc2nc(NC(=O)c3cccc(-c4cc5ccccc5oc4=O)c3)sc2c1	52	43	-6	-13	76*	84*
CCC(=O)Nc1nc(C)c(-c2csc(Nc3ccc(S(=O)(=O)Nc4cc(C)on4)cc3)n2)s1	9	2	1	·	10	-4
COc1cc(/C=C/C(=O)OCC(=O)Nc2ccc([N+](=O)[O-])cc2)ccc1O	-4	21	·	-8	26	-24
Cc1ccnc(NS(=O)(=O)c2ccc3c(c2)CCO3)c1	5	8	·	-13	14	-31
CC(=O)c1cc(CC(=O)N2CCc3c([nH]c4ccccc34)C2c2ccccn2)cs1 (centres undefined)	-18	21	-2	3	-3	-12
CC(C)(C)Sc1nc(O)cc(=O)[nH]1	-12	-1	-4	·	-1	-110
N#C/C(=C\c1cccs1)c1nc2ccccc2[nH]1	2	-4	0	5	13	-38
O=C(NNC(=O)c1ccccc1Cl)c1ccccc1Cl	-7	-3	·	-6	-15	95*
C/C(=N/NC(=O)c1ccncc1)c1ccccc1	·	·	·	-2	·	·
CCn1c(SCC(=O)n2c(C)c(C)c3ccccc32)nnc1-c1ccco1	31	5	-6	12	-7	54*
CNCc1ccccc1OCc1ccccc1F	-8	1	3	-16	74*	-3
O=C(Cc1ccccn1)Nc1ccccc1	73*[fluorescence artefact?]	1	-2	-16	24	16
Cc1cc(C(=O)O)ccc1-n1c(C)ccc1C	0	19	2	·	78*	57*
Cc1[nH]n(-c2ccccc2)c(=O)c1/C=N/NC(=O)c1cccc([N+](=O)[O-])c1	4	1	-1	·	-56	-108
O=C1ON=C(c2ccccc2)/C1=C/c1cccnc1	3	29	2	6	23	-11
COc1cc(C2C(C#N)=C(N)N(c3cccnc3)C3=C2C(=O)CC(C)(C)C3)ccc1O (centres undefined)	10	-14	-6	·	-6	-40
COC(=O)CC1COc2ccccc2N1C(=O)c1cccc(Cl)c1 (centres undefined)	-4	0	-5	7	14	-14
CC(C)(C)c1ccc(NC(=S)NCCc2ccccn2)cc1	25	14	·	-3	23	51*
